This is part of a sample that, as a whole, favours compounds with a hit. Of some 83,000 tested, about 20% had one in any assay.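 Method: cells in 96-well plates; compound added at one concentration; 48 h incubation; percent growth measured; values under 10 scored active.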 Values without a mark were called inactive. Activity calls are given as the source filed them.

This experiment has as its system MDA-MB-468 breast. The experiment is described as follows: NCI-60 one-dose screen, 48 h (100 = growth as untreated, 0 = no growth, -100 = all killed). The settings on record: 10 µM unless noted.
For the molecule `Cc1ccc(C2CC(c3cccc(Nc4ccncc4)c3)=NN2c2ccc(Cl)cc2)cc1` (stereo unspecified), the growth is -71% (active).
Under `C=C(C)[C@@H]1CC[C@]2(CO)CC[C@]3(C)[C@H](CC[C@@H]4[C@@]5(C)CCC(NCCc6ccc(O)cc6)C(C)(C)[C@@H]5CC[C@]43C)[C@@H]12` (stereo partly specified) stands -91.7% (active).
The figure for `CCOP(=O)(OCC)/C(=C\N1C(=O)CC(=O)NC1=S)C(=O)OC` is 107%; for `O=C(CSc1nnc(-c2cc(-c3ccccc3)nc3ccccc23)n1-c1ccccc1)Nc1ccc(C(=O)/C=C/c2ccc(Cl)cc2)cc1` it is 88.9%.
Take `CC(=O)c1ccc2oc(=O)n(Cc3ccc(C#N)cc3)c(=O)c2c1`: the growth was 108%.
The figure for `Cc1ccc(S(=O)(=O)Nc2cccc(Cn3c(=O)[nH]c4ccc(Oc5ncccn5)cc4c3=O)c2)cc1` is 39.6%.
In the case of `COc1ccc(-c2nc3c(c(-c4ccc(Cl)cc4)nn3-c3ccccc3)c(-c3ccccc3)c2C#N)cc1`, the growth was 108%.
Consider `COc1ccc(CCOc2cc3c(cc2OC)CCN(C(=O)NCc2cocn2)C3c2ccc(C)cc2C)cc1` (stereo unspecified), for which the growth is 3.86% (active).
Regarding `CC[N+](CCCCCCCCCC[N+](CC)(c1ccccn1)c1ccccn1)(c1ccccn1)c1ccccn1`, the growth is -1.91% (active).
Under `CC1=CCC(OC(=O)C(C)(C)CC(O)(C(C)O)C(O)C2(C)C=CC(Cc3ccc(C(C)C)cc3)(C(C)C)CC2)(C(C)C)CC1` (stereo unspecified) stands 83.1%; under `NC(=S)N/N=C(/c1ccccc1)c1ccccc1N`, 18.4%; under `O=C(/C=C/C12c3ccccc3C(c3ccccc31)C1C(=O)N(c3ccccc3)C(=O)C12)c1ccccc1` (stereo unspecified), 1.31% (active).
Consider `C(=N\Nc1ccc2ccccc2n1)/c1ccccn1`, for which the growth is -27% (active).
The figure for `O=S(=O)(NCCCNc1nccc(-c2c(-c3ccc(F)c(O)c3)nc3sccn23)n1)c1ccccc1` is 82.4%; for `C=CC(=O)N1CC2(CC(n3nc(-c4ccc(Oc5ccccc5)cc4)c4c(N)ncnc43)C2)C1` it is -8.12% (active).
Under `CCCCCCCCCCCCCCCCCC(=O)OCCCCCCCCCCCCC` stands 117%; under `COc1ccc(-c2csc3c2-n2cccc2C3=O)cc1O`, -5.84% (active).
The figure for `COc1ccc(-c2nnc(COc3ccc(NC(=O)Nc4cc(C(F)(F)F)cc(C(F)(F)F)c4)cc3F)o2)cc1` is -9.21% (active); for `O=C1/C(=C/N2N=C(c3ccc(Cl)cc3)CC2c2ccccc2O)SC(=S)N1c1cccc(C(F)(F)F)c1` (stereo unspecified) it is 62.2%.
In the case of `COC(=O)[C@]12CC[C@@H](C)[C@H](C)[C@@H]1C1=CC[C@@H]3[C@@]4(C)C/C(=N\O)[C@H](O)[C@@]5(C)COC(=C45)C[C@@]3(C)[C@]1(C)CC2`, the growth is -71.7% (active).
Under `COc1ccc(/C=C/C(=O)c2cc3c(N)c(C(=O)Nc4ccc(OC)cc4)sc3nc2C)cc1` stands 11.6%; under `O=C1Nc2cc(OC(F)(F)F)ccc2Oc2ccc(-c3ccnc(N4CCNCC4)c3)cc21`, -79.4% (active); under `CCOc1ccc(N(C)c2ccc(/C=C/C3=[N+](C)c4ccccc4C3(C)C)cc2)cc1`, 6.26% (active).
Under `COc1cc(C2CC(c3ccccc3)=NN2C=O)ccc1Oc1nc2c(c(=O)n(C)c(=O)n2C)n1C` (stereo unspecified) stands 63.9%; under `Ic1cccs1`, 103%; under `CC(=O)c1nnn(-c2c(C(=O)n3nc(C)cc3C)sc(=S)n2-c2ccccc2)c1C`, 96.8%.
